# Compound activity: PubChem BioAssay, National Center for Advancing Translational Sciences (NCATS)
# Coupling enz = coupling enzyme interference in Giardia aldolase counter-screen | AID 2472 | activity change, negative = inhibition, % at 58.2 µM, hits read low | coupling enzyme system counterscreen, AmpLite Red fluorescence | actives 0.67% (n = 290,000); in the data active means activity change below about -30%
#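 Fluorescence at 525 nm excitation and 598 nm emission measured inhibition of the coupled detection system without aldolase. Compounds (at 57.5 uM final) were preincubated 10 min at room temperature with coupling enzyme reagent before a 20 min substrate/AmpLite Red step.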
# Sfp inh = Sfp phosphopantetheinyl transferase inhibition. Potency, µM, for inactives: largest response in the series, negative = inhibition, most hits filed as inhibitors. Biochemical Sfp PPTase activity, qHTS. AID 1490. actives 3.5% (n = 310,000). Q9F4F7;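 further: the enzyme is Sfp with the accession as filed and its product quenches rhodamine fluorescence; potency means the concentration at half of the fitted maximal effect; 0% = enzyme reaction without inhibitor and -100% = no enzyme wells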
#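 Fluorescence-quenching assay with 15 nM Sfp, 5 uM rhodamine-CoA and 12.5 uM BHQ-2-labelled ybbR peptide in pH 7.6 Hepes/MgCl2 buffer. Enzyme was pre-incubated with compound for 15 min at room temperature. Rate was taken from the 30-min fluorescence change (525/598 nm).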
# Tau fluor counter = counter-screen for tau fibril formation inhibitors; tau K18 P301L Alexa594 fluorescence, heparin fibrillization; Potency, µM (doses to about 57.7 µM), for the others: top-dose activity change, negative = decrease; actives 0.93% (n = 280,000); AID 1463; further: potency means the concentration at half of the fitted maximal effect; nearly all actives have a fitted effect of over 55% in size
#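 Human tau K18 P301L (15 uM unlabeled, 0.24 uM Alexa 594-labeled) in 100 mM sodium acetate pH 7 with 20 uM heparin, 6 hr at 37 C. ThT 30 uM added, 1 hr ambient; Alexa 594 FP and total fluorescence read at 555/632 nm.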
# Tau FP inhib = inhibitors of human tau fibril formation | P10636 | K18 P301L tau heparin fibrillization, Alexa594 FP, 6 h | Potency, µM (series often up to 57.7 µM), inactives show at the top dose activity, negative = inhibition, usual class: inhibitors | actives 0.39% (n = 280,000); further: potency means the concentration at half of the fitted maximal effect; nearly all actives have a fitted effect of over 55% in size
# Target sequence (P10636 561-689 P618L limits assumed): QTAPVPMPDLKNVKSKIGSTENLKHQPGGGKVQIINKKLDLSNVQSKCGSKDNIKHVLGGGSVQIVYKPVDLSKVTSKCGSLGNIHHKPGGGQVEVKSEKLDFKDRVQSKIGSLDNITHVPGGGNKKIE
#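 Quantitative HTS format: compounds meet 15 uM recombinant K18 P301L tau and Alexa 594-tau tracer in 100 mM sodium acetate pH 7; 20 uM heparin triggers fibrillization at 37 C over 6 hr; FP gives the signal.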
# G9a inh = G9a (human) methyltransferase inhibition | AID 504332 | Potency, µM (titrated, usually from 102 µM), without a hit: top-dose activity, negative = inhibition, usual class: inhibitors | Q96KQ7 | actives 8.8% (n = 350,000) | G9a H3K9 monomethylation, AlphaScreen, 2 h; further: potency means the concentration at half of the fitted maximal effect; nearly all actives have a fitted effect of over 75% in size
# Target sequence (Q96KQ7 913-1193 limits assumed): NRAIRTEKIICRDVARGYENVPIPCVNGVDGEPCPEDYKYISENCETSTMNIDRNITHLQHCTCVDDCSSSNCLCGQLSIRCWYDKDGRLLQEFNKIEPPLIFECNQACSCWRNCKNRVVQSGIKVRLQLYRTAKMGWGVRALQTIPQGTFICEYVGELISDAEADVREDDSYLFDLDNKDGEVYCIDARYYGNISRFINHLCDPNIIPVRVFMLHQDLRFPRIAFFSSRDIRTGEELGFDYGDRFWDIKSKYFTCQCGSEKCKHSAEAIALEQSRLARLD
#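 AlphaScreen detection with an anti-monomethyl H3K9 antibody quantified product after a 2 h room-temperature reaction containing 500 nM biotinylated H3K9 peptide, 20 µM SAM and 20 nM enzyme, which had been preincubated 15 min with compound.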
# Tau ThT inhib = blocks human tau fibril formation measured by thioflavin T | recombinant tau K18 P301L (four-repeat tau fragment), heparin-induced fibrillization, ThT fluorescence | Potency, µM (series often up to 57.4 µM), for inactives: at the top dose activity, negative = inhibition, usual class: inhibitors | P10636 | actives 2.1% (n = 270,000); further: potency means the concentration at half of the fitted maximal effect; nearly all actives have a fitted effect of over 55% in size
#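 K18 P301L tau (15 uM + 0.24 uM Alexa 594-tagged), heparin 20 uM, NaOAc pH 7, 6 h 37 C; ThT 30 uM, 1 h RT, ex 450/em 510 nm.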
# An asterisk follows results filed as active; ? = inconclusive; . = no result given; [ ] = dose if it differs, or a comment. Compounds with a hit are over-represented: about 11% of the library has one in this group of screens. Unless noted, the call rests on the fitted dose curve; in most records, active means well fitted curve in the direction sought with a large enough effect; inconclusive means small, poorly fitted or top-dose-only effect, or another doubt; inactive means no such curve, though single readings can be large; an effect the other way counts as inactive or inconclusive. Unless noted, on the % scale 0 is the no-effect control and ±100 the full control effect.
SMILES,Coupling enz,Sfp inh,Tau fluor counter,Tau FP inhib,G9a inh,Tau ThT inhib
CC1=CC(C)(C)[N+](C)(C)c2ccc(C)cc21,4,15%,0%,-1%,56µM*,-3%
CCCC(=O)Nc1sc(C)c(-c2ccc(OC)cc2)c1C#N,2,15%,-2%,-3%,23%[59 µM],-2%
Cc1c(C(=O)OC2CCC(C)CC2)[nH]c2c1C(=O)CC(c1ccc(N(C)C)cc1)C2 (centres undefined),.,.,-22%,?,-33%[59 µM],-15%
O=C(CSc1c(Cl)cccc1Cl)NC1CCCc2ccccc21 (centres undefined),4,-14%,-5%,-2%,?,-9%
CCOC(=O)Cc1ccc2sc(-c3ccccc3)nc2c1,-1,-5%,-15%,-1%,35%[59 µM],-11%
C=CCn1c(Cc2cccs2)nnc1SCC(=O)c1ccc(F)cc1,1,2%,-10%,-9%,40µM*,-7%
Cc1cc(=S)c2ccccc2[nH]1,-24,56µM*,-22%,-11%,2µM*,.
CCOC(=O)c1c(NC(C)=O)c2c3c(sc2n1Cc1nc(-c2ccccc2Cl)oc1C)CCCC3,.,.,-7%,-5%,-30%[59 µM],-7%
COc1ccc(S(=O)(=O)N2CCCCC2)cc1NC(=O)c1ccc([N+](=O)[O-])o1,0,15%,-9%,4%,1%,2%
CN(C)CCCNC(=S)NCC(c1ccc(Cl)cc1Cl)c1c[nH]c2ccccc12 (centres undefined),-2,50µM*,.,.,?,.
C[C@@]12CCC[C@H]1C1CC[C@H]3C[C@H](O)CC[C@]3(C)C1CC2 (some centres undefined),.,26%,-9%,1%,34%[59 µM],-12%
Cc1cccc(NC(=O)CCN2CCN(C)CC2)c1,-4,-15%,.,.,?,.
CCn1c(CSc2nnc(-c3ccoc3C)n2C)nc2cc(S(=O)(=O)N(C)C)ccc21,1,3%,6%,1%,50µM*,-3%
COc1ccc(-c2nc3ccc([N+](=O)[O-])cc3[nH]2)cc1,-24,-2%,?,-3%,?,11µM*
CC1C/C(=C/c2ccccn2)C(=O)/C(=C/c2ccccn2)C1 (centres undefined),-1,45µM*,-14%,8.9µM*,50µM*,10µM*
COc1cc([N+](=O)[O-])cc2sc(NC(C)=O)nc12,0,40µM*,-15%,-6%,-21%[12.7 µM],?
CCOC(=O)C1=C(CN2CCN(C(=O)c3ccco3)CC2)NC(=O)NC1c1ccc(C)cc1 (centres undefined),.,11%,.,.,?,.
O=C(N/N=C/c1ccncc1)c1ccccc1[N+](=O)[O-],3,3%,-1%,-10%,10%[59 µM],-1%
BrC(=C\c1ccccc1)/C=N/N1CCN(Cc2ccccc2)CC1,0,2%,-17%,10%,45µM*,?
CCN(CC)c1ccc(/C=N/Nc2cccc(C)c2)c(O)c1,-7,?,-23%,2%,1.4µM*,?
CCCCN(CC)C(=O)Cn1cc2c(n1)-c1c(oc(C(=O)N3CCCC3)c1C)CC2,.,.,3%,3%,?,-5%
O=C(Nc1ccccc1N1CCCC1)C1CCCO1 (centres undefined),.,.,.,.,28µM*,.
C/C(=N\NC(=O)c1cc([N+](=O)[O-])cc([N+](=O)[O-])c1)c1ccco1,-7,35µM*,15%,-8%,.,20%
Cc1cc(C)c(C)c(S(=O)(=O)NCc2ccc(C(=O)N3CCOCC3)cc2)c1C,.,11%,.,.,26%,.
O=C(Nc1cccc(Cl)c1N1CCCC1)c1cccc(-c2cc3ccccc3oc2=O)c1,-1,7%,-9%,-9%,35µM*,-5%
SMILES,Coupling enz,Sfp inh,Tau fluor counter,Tau FP inhib,G9a inh,Tau ThT inhib
COc1cccc(/C=C2\SC(=S)N(C(C(=O)O)c3ccccc3)C2=O)c1OC (centres undefined),25,79µM*,-17%,-6%,?,?
COc1ccc(S(=O)(=O)N2CCN(C3CCCC(C)C3)CC2)cc1 (centres undefined),0,-26%,.,.,7.1µM*,.
Cc1ccc(-c2cc(C(=O)NCCN3CCOCC3)c3ccccc3n2)o1,0,-20%,.,.,28µM*,.
CCOC(=O)CCCN1C(=O)CCn2nc(-c3cn(C)c4ccccc34)cc21,.,.,-17%,?,4%[59 µM],?
CC1CCN(C(=S)NC(=O)c2ccccc2)CC1,2,-2%,-10%,1%,-71%,-10%
Cc1cc(=O)oc2cc(O)c(O)cc12,-2,4%,-10%,-2%,.,-3%
CCOc1ccc2cc(S(=O)(=O)N3CCOCC3)ccc2c1,-5,-11%,-7%,-4%,4.5µM*,-15%
CN1C(=O)CC(Nc2cccc3cccc(N)c23)C1=O (centres undefined),-41*,-63%,?,?,35µM*,?
O=C1NN(c2cccc(Br)c2)C(=O)/C1=C\c1ccc(N2CCOCC2)cc1,4,-2%,.,.,79µM*,.
CC(C)C(=O)N1CCN(c2nc(-c3ccc(Cl)cc3)cs2)CC1,-4,12%,3%[2.34 µM],-12%,?,?
Cc1cccc(Cn2nnc3c(=O)[nH]c(C4CCN(C(=O)c5ccc(F)cc5)CC4)nc32)c1,.,.,-4%,2%,4%[59 µM],-3%
Cc1ccc(OC(C)C(=O)N/N=C/c2ccccn2)cc1 (centres undefined),-1,-55%,3%,-8%,1.4µM*,0%
COc1ccc(-c2noc(N3CCN(c4cccc(Cl)c4)CC3)n2)cc1OC,.,.,-19%,-11%,-21%[59 µM],?
CCOC(=O)N1CCN(c2c(NCCN(C)Cc3ccccc3)c(=O)c2=O)CC1,-1,7%,-1%,6%,56µM*,-8%
CCOC(=O)c1cccc(NC(=O)c2cc3cc4cc(OC)ccc4nc3s2)c1,.,.,-18%,?,?,-9%
O=C(CSc1ccc(-c2ccco2)nn1)NC1CCCCC1,1,25µM*,-14%,2%,45µM*,?
CCCc1cc(=O)oc2cc(OCC(=O)NC3CC(C)(C)NC(C)(C)C3)ccc12,0,13%,.,.,13%,.
S=C(NCCCN1CCOCC1)Nc1ccc(-c2nc3ccccc3[nH]2)cc1,0,35µM*,-17%,1%,32µM*,1%
CCOC(=O)c1cc(-c2ccc(F)cc2)n(CC(=O)NC2CCCCC2)c1C,.,.,-1%,-3%,0%[59 µM],0%
Cc1cc(=O)c(C(=O)O)cn1Nc1ccc(Cl)cc1,0,8%,-4%,-6%,?,-3%
